Assay [1] deals with PRMT1 (protein arginine N-methyltransferase 1). In words: PRMT1 binders on small-molecule microarrays, primary screen, biochemical, small-molecule microarray, 635 nm fluorescence (AID 1088).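 Note: binding of Prmt1 protein to compounds spotted on small-molecule microarray slides.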 Conditions: small-molecule microarray binding, higher = more signal.
The nature of assay [2]: yeast growth modulation, basal conditions, primary screen, YJM789 clinical isolate, OD600, 24 h (AID 1089).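 Note: growth of clinical yeast isolate S. cerevisiae YJM 789 seeded 1000 cells per well; test concentration not given here.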 Conditions: S. cerevisiae YJM789 growth, higher = more signal, called active from +8 up or from −8 down.
Assay [3] is described as follows: fission yeast growth modulation, primary screen, strain 972, OD600, 24 h, no modulator (AID 1090).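 Note: basal condition with compound alone and no growth modifier present; test concentration not given here.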 The conditions noted are these: S. pombe 972 growth, higher = more signal, called active from +8 up or from −8 down.
Assay [4] in a line: S. cerevisiae growth modulation with rapamycin, primary screen, strain BY4716, OD600, 96 h (AID 1091). Note: test concentration not given here. Conditions: higher = more signal, called active from +8 up or from −8 down.
Assay [5] addresses Torsin-1A-interacting protein 2 (Homo sapiens) (UniProt Q8NFQ8). The assay is described as follows: LULL1 binders on small-molecule microarray, primary screen, cell lysate, human LULL1 lysate, 635/667 nm fluorescence (AID 1092).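 Note: probe is lysate of COS7 cells overexpressing human LULL1; score merges per-feature 667 nm fluorescence with signal-to-noise.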 Conditions: hLULL1 lysate binding, 635 nm fluorescence, higher = more signal.
Assay [6] is described as follows: E. coli growth modulation, two-sided OD650, primary screen, E. coli filamentation project, strain DRC41, 24 h (AID 1093).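 Note: MC1000 strain lacking acrAB efflux and sulA so SOS filamentation is blocked; test concentration not given here.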 The conditions noted are these: OD650, 24 h, higher = more signal, called active from +8 up or from −8 down.
Assay [7] is described as follows: small-molecule microarray binders of probe aLefty2, primary screen, biochemical, biotinylated probe, 635/667 nm fluorescence (AID 1094).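 Note: score merges spot fluorescence near 667 nm with spot signal-to-noise ratio.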 The conditions noted are these: higher = more signal.
The subject of assay [8] is Noggin (protein binding on small-molecule microarray). In words: Noggin binders on small-molecule microarray, primary screen, biochemical, 635/667 nm fluorescence (AID 1095).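 Note: score merges 667 nm feature fluorescence with signal to noise over triplicate slides.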 The conditions noted are these: 635 nm fluorescence, higher = more signal.
In assay [9] the target is Neurogenic locus notch homolog protein 3 (Homo sapiens) (UniProt Q9UM47). In words: NOTCH3 binders on small-molecule microarray, primary screen, biochemical, 635/667 nm fluorescence (AID 1096). The conditions noted are these: NOTCH3 binding, 635 nm fluorescence, higher = more signal.
Neurogenic locus notch homolog protein 3 (Homo sapiens), sequence (Q9UM47 whole entry, looked up): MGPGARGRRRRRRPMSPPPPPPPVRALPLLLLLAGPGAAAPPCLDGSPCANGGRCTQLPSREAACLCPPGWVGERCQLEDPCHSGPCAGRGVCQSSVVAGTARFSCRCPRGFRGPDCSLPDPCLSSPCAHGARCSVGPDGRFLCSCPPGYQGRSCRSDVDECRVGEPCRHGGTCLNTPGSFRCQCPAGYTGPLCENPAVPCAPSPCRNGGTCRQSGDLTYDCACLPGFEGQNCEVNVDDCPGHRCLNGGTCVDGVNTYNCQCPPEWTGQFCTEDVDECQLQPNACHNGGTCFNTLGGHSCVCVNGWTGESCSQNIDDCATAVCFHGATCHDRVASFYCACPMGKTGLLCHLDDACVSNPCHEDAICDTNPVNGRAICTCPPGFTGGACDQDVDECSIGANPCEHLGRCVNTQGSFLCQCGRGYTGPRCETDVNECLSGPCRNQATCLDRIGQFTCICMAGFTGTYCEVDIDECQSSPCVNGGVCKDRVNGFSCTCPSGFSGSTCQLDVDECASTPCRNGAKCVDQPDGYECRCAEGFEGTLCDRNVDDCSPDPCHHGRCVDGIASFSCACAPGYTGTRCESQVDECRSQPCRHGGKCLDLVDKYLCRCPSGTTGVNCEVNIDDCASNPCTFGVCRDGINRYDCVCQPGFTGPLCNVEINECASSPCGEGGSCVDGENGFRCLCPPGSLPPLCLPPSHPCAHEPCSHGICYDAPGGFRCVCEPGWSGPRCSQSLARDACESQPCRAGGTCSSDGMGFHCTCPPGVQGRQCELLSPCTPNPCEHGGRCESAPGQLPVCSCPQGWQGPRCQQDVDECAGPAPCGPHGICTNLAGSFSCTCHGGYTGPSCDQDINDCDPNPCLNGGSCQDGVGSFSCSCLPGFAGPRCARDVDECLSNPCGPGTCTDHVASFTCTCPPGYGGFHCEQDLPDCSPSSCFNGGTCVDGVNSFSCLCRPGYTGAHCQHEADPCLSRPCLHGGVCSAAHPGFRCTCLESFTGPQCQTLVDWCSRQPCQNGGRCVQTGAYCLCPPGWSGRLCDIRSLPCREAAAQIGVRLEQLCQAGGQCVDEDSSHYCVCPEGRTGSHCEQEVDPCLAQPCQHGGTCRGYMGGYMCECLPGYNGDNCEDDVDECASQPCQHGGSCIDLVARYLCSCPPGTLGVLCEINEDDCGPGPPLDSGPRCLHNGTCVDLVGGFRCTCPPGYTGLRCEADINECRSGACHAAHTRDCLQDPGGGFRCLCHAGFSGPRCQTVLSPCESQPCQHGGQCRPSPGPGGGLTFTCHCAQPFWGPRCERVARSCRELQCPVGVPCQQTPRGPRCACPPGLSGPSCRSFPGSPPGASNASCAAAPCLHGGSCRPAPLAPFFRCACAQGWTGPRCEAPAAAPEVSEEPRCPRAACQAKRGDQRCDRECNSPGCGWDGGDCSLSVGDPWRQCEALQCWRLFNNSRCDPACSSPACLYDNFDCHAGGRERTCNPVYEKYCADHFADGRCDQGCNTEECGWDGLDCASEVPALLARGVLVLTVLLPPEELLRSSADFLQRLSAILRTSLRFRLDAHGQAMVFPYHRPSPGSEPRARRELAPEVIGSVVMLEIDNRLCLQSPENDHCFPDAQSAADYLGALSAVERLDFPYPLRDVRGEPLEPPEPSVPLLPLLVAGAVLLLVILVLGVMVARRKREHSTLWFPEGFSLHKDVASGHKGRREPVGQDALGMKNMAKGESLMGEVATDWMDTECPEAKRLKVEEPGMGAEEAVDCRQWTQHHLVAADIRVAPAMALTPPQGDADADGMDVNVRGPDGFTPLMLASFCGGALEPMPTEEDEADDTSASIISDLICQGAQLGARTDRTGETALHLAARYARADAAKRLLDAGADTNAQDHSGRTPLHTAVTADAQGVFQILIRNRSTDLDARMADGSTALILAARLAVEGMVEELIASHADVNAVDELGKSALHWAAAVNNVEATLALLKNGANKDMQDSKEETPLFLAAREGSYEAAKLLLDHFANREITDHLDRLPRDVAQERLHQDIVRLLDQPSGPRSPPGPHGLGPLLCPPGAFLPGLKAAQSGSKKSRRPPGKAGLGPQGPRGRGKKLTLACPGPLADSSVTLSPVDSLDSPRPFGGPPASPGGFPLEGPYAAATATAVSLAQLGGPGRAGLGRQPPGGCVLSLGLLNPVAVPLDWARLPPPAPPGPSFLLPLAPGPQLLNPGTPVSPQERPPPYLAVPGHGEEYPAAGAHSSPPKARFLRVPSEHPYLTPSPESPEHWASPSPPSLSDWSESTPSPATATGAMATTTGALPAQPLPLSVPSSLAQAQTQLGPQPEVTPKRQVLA
Assay [10] can be described thus: small-molecule microarray binders of probe aEGFR, primary screen, biochemical, biotinylated probe, 635/667 nm fluorescence (AID 1097).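 Note: probe is a biotinylated anti-EGFR antibody binding compounds printed on slides; score combines fluorescence near 667 nm and signal to noise of each spot.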 Conditions: higher = more signal.
Assay [11] relates to Plasmodium falciparum Sir2 (PF13_0152, Sir2A). The assay is described as follows: pfSir2 binders on small-molecule microarrays, primary screen, biochemical, small-molecule microarray, 635 nm fluorescence (AID 1098).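 Note: score merges spot fluorescence intensity with its signal-to-noise ratio.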 Conditions: small-molecule microarray binding, fluorescence 635 nm; higher = more signal.
Assay [12] in a line: small-molecule microarray binders of probe aDKK1, primary screen, biochemical, biotinylated probe, 635/667 nm fluorescence (AID 1099).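 Note: score merges 667nm spot fluorescence with signal to noise across triplicate slides; reference of the scale not given here.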 The conditions noted are these: higher = more signal.
A short description of assay [13]: small-molecule microarray binders of probe aCHRDL2, primary screen, biochemical, biotinylated probe, 635/667 nm fluorescence (AID 1100). Conditions: higher = more signal.
A short description of assay [14]: splicing luciferase reporter signal modulators, primary screen, spliceosome inhibition project, cell-based, HEK293, splice +/- reporter (AID 1101).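 Note: HEK293 cells carrying a splicing-competent luciferase reporter gene; test concentration not given here.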 The conditions noted are these: luminescence, 24 h, higher = more signal, called active from +8 up or from −8 down.
For assay [15], the target named is Fibroblast growth factor 10 (Homo sapiens) (UniProt O15520). The assay is described as follows: FGF10 binders on small-molecule microarrays, primary screen, biochemical, small-molecule microarray, 635 nm fluorescence (AID 1102). Conditions: FGF10 binding, fluorescence 635 nm, higher = more signal.
Fibroblast growth factor 10 (Homo sapiens), sequence (O15520 whole entry, looked up): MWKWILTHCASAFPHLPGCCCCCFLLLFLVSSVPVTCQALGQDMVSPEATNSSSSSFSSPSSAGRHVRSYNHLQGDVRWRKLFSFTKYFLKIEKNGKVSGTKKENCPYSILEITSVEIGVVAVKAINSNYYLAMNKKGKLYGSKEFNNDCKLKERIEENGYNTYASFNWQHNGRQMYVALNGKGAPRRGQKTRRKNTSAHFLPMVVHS
Assay [16] deals with glycogen synthase kinase-3 (GSK3A per assay name; protocol says GSK3B). The assay is described as follows: GSK3 binders on small-molecule microarrays, primary screen, biochemical, small-molecule microarray, 635 nm fluorescence, GSK3A (AID 1103). Note: the record names both GSK3A and GSK3B. Conditions: small-molecule microarray binding, fluorescence 635 nm; higher = more signal.
Assay [17] concerns the target Epidermal growth factor receptor (Homo sapiens) (UniProt P00533). The assay is described as follows: EGFR binders on small-molecule microarrays, primary screen, biochemical, small-molecule microarray, 635 nm fluorescence (AID 1104).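 Note: score merges 667 nm emission intensity with spot signal to noise over triplicate slides.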 Conditions: EGFR binding, higher = more signal.
Assay [18] has as its target Follistatin-related protein 3 (Homo sapiens) (UniProt O95633). The assay is described as follows: FSTL3 binders on small-molecule microarrays, primary screen, biochemical, small-molecule microarray, 635 nm fluorescence (AID 1105).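 Note: score merges emission near 667 nm and signal to noise per printed spot across three slides.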 The conditions noted are these: FSTL3 binding, higher = more signal.
Assay [19] concerns the target Dickkopf-related protein 1 (Homo sapiens) (UniProt O94907). The assay is described as follows: DKK1 binders on small-molecule microarrays, primary screen, biochemical, small-molecule microarray, 635 nm fluorescence scan (AID 1106).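 Note: score merges emission near 667 nm with signal to noise over three replicate slides.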 Conditions: DKK1 binding, higher = more signal.
For assay [20], the system named is Inhibin beta A chain (activin A). In words: INHBA (activin A) binders on microarrays, primary screen, biochemical, small-molecule microarray, 635 nm fluorescence scan (AID 1107).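 Note: mouse activin A protein probed at 4.33 µg/mL on printed slides; score merges bound-protein fluorescence near 667 nm with spot signal-to-noise.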 The conditions noted are these: small-molecule microarray binding, higher = more signal.

The source made the active and inactive calls.

Epidermal growth factor receptor (Homo sapiens), sequence (P00533 whole entry, looked up): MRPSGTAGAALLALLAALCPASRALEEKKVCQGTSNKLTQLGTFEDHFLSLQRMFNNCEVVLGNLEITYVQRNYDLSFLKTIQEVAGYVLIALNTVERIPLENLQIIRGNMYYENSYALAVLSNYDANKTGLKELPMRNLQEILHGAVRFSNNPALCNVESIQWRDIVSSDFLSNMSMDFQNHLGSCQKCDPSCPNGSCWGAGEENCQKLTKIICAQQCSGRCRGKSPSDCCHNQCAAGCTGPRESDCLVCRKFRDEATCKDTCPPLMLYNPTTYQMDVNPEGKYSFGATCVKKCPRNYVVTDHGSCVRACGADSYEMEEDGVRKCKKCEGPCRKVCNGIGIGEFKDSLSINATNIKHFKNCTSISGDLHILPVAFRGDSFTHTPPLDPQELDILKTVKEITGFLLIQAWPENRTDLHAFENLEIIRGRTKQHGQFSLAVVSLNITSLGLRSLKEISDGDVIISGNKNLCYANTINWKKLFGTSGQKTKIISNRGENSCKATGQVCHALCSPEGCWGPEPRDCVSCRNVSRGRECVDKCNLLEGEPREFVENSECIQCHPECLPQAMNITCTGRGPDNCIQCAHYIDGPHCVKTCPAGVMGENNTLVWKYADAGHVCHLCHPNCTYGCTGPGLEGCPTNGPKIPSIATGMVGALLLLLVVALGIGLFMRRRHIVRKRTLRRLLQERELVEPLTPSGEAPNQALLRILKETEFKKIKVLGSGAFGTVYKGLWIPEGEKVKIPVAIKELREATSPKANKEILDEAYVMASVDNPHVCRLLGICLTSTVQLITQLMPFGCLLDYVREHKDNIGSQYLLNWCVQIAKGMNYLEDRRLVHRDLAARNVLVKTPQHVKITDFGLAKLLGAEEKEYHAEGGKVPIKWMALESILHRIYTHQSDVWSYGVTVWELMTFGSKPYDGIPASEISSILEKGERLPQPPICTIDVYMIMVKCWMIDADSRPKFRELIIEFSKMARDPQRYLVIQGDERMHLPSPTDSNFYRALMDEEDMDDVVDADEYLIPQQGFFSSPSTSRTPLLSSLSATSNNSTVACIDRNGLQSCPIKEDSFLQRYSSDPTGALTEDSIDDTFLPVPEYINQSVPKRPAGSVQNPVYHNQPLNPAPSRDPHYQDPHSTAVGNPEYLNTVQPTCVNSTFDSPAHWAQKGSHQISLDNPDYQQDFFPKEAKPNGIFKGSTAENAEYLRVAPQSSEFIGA
Follistatin-related protein 3 (Homo sapiens), sequence (O95633 whole entry, looked up): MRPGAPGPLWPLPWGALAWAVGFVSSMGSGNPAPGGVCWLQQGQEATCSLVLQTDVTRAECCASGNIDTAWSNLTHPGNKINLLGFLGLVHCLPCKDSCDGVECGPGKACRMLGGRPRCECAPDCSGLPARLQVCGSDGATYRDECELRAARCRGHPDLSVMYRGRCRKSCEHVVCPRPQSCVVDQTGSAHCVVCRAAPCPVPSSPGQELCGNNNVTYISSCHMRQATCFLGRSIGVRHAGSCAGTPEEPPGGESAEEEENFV
Torsin-1A-interacting protein 2 (Homo sapiens), sequence (Q8NFQ8 whole entry, looked up): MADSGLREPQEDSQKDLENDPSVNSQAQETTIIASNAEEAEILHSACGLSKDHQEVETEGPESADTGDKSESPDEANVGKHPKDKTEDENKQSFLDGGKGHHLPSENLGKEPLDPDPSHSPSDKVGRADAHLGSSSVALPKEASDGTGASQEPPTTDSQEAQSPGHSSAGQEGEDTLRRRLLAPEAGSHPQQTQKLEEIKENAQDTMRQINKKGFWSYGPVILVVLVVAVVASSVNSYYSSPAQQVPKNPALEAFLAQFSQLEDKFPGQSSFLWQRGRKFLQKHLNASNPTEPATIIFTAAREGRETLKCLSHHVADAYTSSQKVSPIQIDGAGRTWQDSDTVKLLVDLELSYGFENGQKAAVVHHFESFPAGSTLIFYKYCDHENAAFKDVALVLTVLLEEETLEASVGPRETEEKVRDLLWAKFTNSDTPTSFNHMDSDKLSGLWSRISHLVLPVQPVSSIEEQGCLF
Dickkopf-related protein 1 (Homo sapiens), sequence (O94907 whole entry, looked up): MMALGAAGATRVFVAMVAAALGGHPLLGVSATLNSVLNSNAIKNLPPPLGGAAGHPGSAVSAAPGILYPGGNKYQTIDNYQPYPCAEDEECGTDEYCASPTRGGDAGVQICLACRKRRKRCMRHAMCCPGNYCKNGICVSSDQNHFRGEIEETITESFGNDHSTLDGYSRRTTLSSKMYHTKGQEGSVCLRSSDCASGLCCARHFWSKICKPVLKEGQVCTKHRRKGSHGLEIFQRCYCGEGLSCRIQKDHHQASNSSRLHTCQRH

As to `NCCCC[C@@H]1NC(=O)[C@H]2C[C@@H](C(=O)NCc3ccc(F)cc3)[C@@H](c3ccc(O)cc3)N2C1=O`, the composite z-score amounted to 1.3 in [1]; 3.3 in [5]; 0.726 in assay [7]; 1.09 in assay [8]; 0.997 in assay [9]; 0.149 in assay [10]. Further, the composite z-score was 1.6 in assay [11]; 0.831 in assay [12]; 1.07 in assay [13]; 0.186 in assay [15]; 1.33 in [16]; 0.117 in assay [17]. In addition, the composite z-score was 1 in assay [18], 0.496 in assay [19] and 1.2 in assay [20]. In addition, the z-score in assay [2] was 0.804 (inactive); in [3], 0.368 (inactive); in [4], 0.656 (inactive); in assay [6] it was -0.656 (inactive); in [14], 0.374 (inactive).
Turning to `COC(=O)C1=CC(CCCO)=CC(c2ccc(CN3CCCC3)cc2)N(Cc2sc3ccccc3c2Cl)C=C1C(=O)OC` (stereo not given), the composite z-score is 1.54 in [1]; 3.3 in [5]; 0.91 in [7]; 0.766 in [8]; 1.04 in assay [9]; 0.681 in assay [10]. For the same compound, the composite z-score in assay [11] was determined as 1.81; in [12], 0.81; in assay [13], 1.05; in assay [15], 1.37; in assay [16] it was 1.32; in [17], 0.526. Besides, the composite z-score in [18] was found to be 0.708; in [19], 0.227; in assay [20] it was 0.375. In addition, the z-score was -3.34 (inactive) in assay [2]; -7.33 (inactive) in assay [3]; -1.39 (inactive) in [4]; -0.542 (inactive) in assay [6]; -0.855 (inactive) in assay [14].
As for `C=CCC(OC(C)=O)[C@@H]1[C@@H](N(Cc2cccc3ccccc23)C(=O)c2ccc(C)cc2)c2cc(OCCCO)ccc2N1C(=O)c1ccc2ccccc2n1` (stereo not given in full), the composite z-score in [1] was 0.56; in [5], 0.563; in assay [7], 0.0748; in assay [8] it was 0.708; in assay [9], 0.209; in assay [10], -0.0437. Besides, the composite z-score was 0.206 in assay [11]; -0.16 in assay [12]; 0.322 in assay [13]; 0.0635 in [15]; 0.104 in [16]; 0.386 in [17]. Also, the composite z-score in assay [18] was 0.29; in assay [19], 0.145; in assay [20] it was 0.863. The z-score in assay [2] is -2.04 (inactive); in [3] it was 0.378 (inactive); in [4], -0.6 (inactive); in assay [6], 1.21 (inactive); in assay [14] it was -1.47 (inactive).
As for `COCCOC(=O)N1C(=O)[C@@]2(c3cc(C#CC4(O)CCCCCC4)ccc31)[C@H](c1ccc(OCCO)cc1)N1[C@H](c3ccccc3)[C@H](c3ccccc3)OC(=O)[C@H]1[C@@H]2C(N)=O`, the composite z-score was 1.53 in assay [1]; 1.67 in [5]; 0.0494 in [7]; 1.52 in assay [8]; 1.06 in assay [9]; -0.013 in assay [10]. In addition, the composite z-score was determined as 1.37 in [11]; 0.0809 in assay [12]; 0.0419 in [13]; 1.14 in assay [15]; 1.31 in assay [16]; 0.883 in [17]. In addition, the composite z-score was 1.22 in assay [18], 0.617 in [19] and 1 in assay [20]. For the same compound, the z-score in [2] is 1.29 (inactive); in assay [3] it was 0.926 (inactive); in [4], 4.69 (inactive); in [6], 0.257 (inactive); in assay [14], -1.47 (inactive).
For the compound `C=CC[C@@]1(C(=O)O)N=C(c2ccc(OCCCO)cc2)O[C@@H]1c1ccccc1CN=[N+]=[N-]`, the composite z-score was 0.753 in [1]; 3.34 in assay [5]; 0.0806 in assay [7]; 0.373 in assay [8]; 0.942 in assay [9]; 0.0209 in assay [10]. In addition, the composite z-score in assay [11] is 0.802; in [12], 0.682; in assay [13], 0.062; in assay [15], 0.397; in [16], 0.828; in assay [17], 0.583. Moreover, the composite z-score in [18] was determined as 1.17; in assay [19], 0.592; in assay [20] it was 1.15. The z-score in assay [2] was -1.23 (inactive); in assay [3] it was -2.27 (inactive); in [4], -1.95 (inactive); in assay [6], 0.788 (inactive); in [14], -1.38 (inactive).
